# From PubChem
# Rows were chosen to be rich in hits. Some 0.47% of all compounds tested hit in one or more screens of this group.
# UDG counter = Primary qHTS assay for inhibitors of Activation Induced Cytidine Deaminase (AID): UDG Counterscreen signal | FRET deamination/UDG coupled assay, UDG read, 4 h | Potency, µM (titrated, usually from 115 µM), without a hit: at the highest dose activity change, negative = inhibition, actives largely listed as inhibitors | actives 0.14% (n = 91,000); also: nearly all actives have a fitted effect of over 65% in size
# AID inh = Primary qHTS assay for inhibitors of Activation Induced Cytidine Deaminase (AID): AID signal; AID deamination FRET fluorescence, UDG-coupled, 4 h; Single-stranded DNA cytosine deaminase (Homo sapiens), Q9GZX7; actives 0.32% (n = 91,000); Potency, µM (titrated, usually from 115 µM), usual class: inhibitors; also: nearly all actives have a fitted effect of over 25% in size
# Target sequence (Q9GZX7 whole entry, looked up): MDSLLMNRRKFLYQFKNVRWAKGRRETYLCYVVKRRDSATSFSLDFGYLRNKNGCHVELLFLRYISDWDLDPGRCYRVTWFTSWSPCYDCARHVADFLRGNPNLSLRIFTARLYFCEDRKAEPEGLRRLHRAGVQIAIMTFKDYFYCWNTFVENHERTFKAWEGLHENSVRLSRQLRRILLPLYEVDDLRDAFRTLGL
# The depositor's hits bear a star; i = inactive; ? = inconclusive; [ ] = dose if it differs, or a comment. Calls follow the shape of the dose curve; as a rule, active = well fitted curve in the direction sought with a large enough effect; inconclusive = small, poorly fitted or top-dose-only effect, or another doubt; inactive = no such curve, though single readings can be large; an effect the other way counts as inactive or inconclusive. % is scaled to controls: 0 for no effect and ±100 for the full control effect; potency is read from the fitted curve at half-maximal effect.
SMILES,UDG counter,AID inh
NC(=O)COc1cccc(C2CC(=O)Nc3nc(N4CCCCC4)sc32)c1 (centres undefined),-17.4%,28.2µM*
Cc1nc(-c2ccncc2)[nH]c(=O)c1CC(=O)N(C)C(C)C(C)(C)C (centres undefined),2.7%,i
CCOc1ccc(CCNC(=O)c2nc(-c3cccc(F)c3)n3c2CCCCC3)cc1OCC,?,17.8µM*
O=C(NS(=O)(=O)Cc1ccccc1)c1cccc(F)c1,-5.5%,i
O=[N+]([O-])c1cccc2nc(/C=C/c3ccc(O)cc3)ccc12,-10.4%,i
Cc1ccc(-c2cc(C(=O)NCC(C)C)c3ccccc3n2)o1,-2.5%,i
CCOCCCNC(=O)c1cc2c(-c3ccc(OC)c(OC)c3)nn(C)c2s1,0.1%,i
Cc1oc2cc(OCC(=O)NC(C)c3cccs3)ccc2c(=O)c1Oc1ccccc1 (centres undefined),7.4%,i
N#CC1=C(N)OC2=C(C(=O)CC(c3ccccc3)C2)C1c1ccccc1Br (centres undefined),-10.6%,i
Fc1ccccc1CNC(=S)NCc1ccccc1,-13.0%,i
COc1cccc(-n2c(SCC(=O)Nc3cccc(C)c3)nc3c([nH]c4ccccc43)c2=O)c1,-19.2%,12.6µM*
CC[C@@H](C)[C@H](NC(=O)c1sc(-c2ccccc2F)nc1C)C(=O)O,-7.2%,i
CC(C)(C)c1ccc(OCc2nc3ccccc3n2CCOc2ccccc2)cc1,-16.2%,31.6µM*
FC(F)(F)c1cccc(-c2csc(-c3ccncc3)n2)c1,-9.5%,i
COc1ccc(OC)c(C2C(C(=O)Nc3ccccc3OC)=C(C)Nc3c(C(=O)Nc4ccc(F)cc4)cnn32)c1 (centres undefined),-15.1%,17.8µM*
COc1ccc(C(=O)N/C(=C\c2ccc(-c3cccc(C(F)(F)F)c3)o2)C(=O)NC(C)C)cc1,3.3%,i
CCCOC(=O)c1cc(NC(=O)c2cccc(C)c2OC)ccc1N1CCOCC1,2.2%,i
Cc1ccc(/C=C/C(=O)NC2CCCC2)c(C)c1,-7.7%,i
COc1ccc(-c2noc(CSc3nnc(C)n3-c3ccc(C)cc3)n2)cc1OC,?,i
CCCCCCc1cc2c(-c3ccccc3)cc(=O)oc2cc1O,5.4%,i
CC(C)NC(=O)c1cccc(NC(=O)CCCC(=O)O)c1,-4.4%,i
CCN(CC)CCNC(=O)c1ccc2c(=O)n3nc(Nc4ccccc4OC)sc3nc2c1,1.7%,70.8µM*
CC(C)(C)OC(=O)N1CCC(c2c(C(=O)N3CCC(c4ccccc4)C3)cnn2-c2cccc(Cl)c2)CC1 (centres undefined),?,39.8µM*
O=C(c1cc2ccc3cccnc3c2[nH]1)N1CCN(c2ccc(Cl)cc2)CC1,-5.2%,i
CCN(C(=O)c1cc2c(=O)n3cccc(C)c3nc2s1)c1ccc(C)c(C)c1,-2.3%[57.5 µM],?
SMILES,UDG counter,AID inh
CCOC(=O)c1cccc(Nc2nc(C(=O)OCC)nc3ccccc23)c1,6.9%,i
Cc1ccc(NS(=O)(=O)c2cc([N+](=O)[O-])ccc2N/N=C/c2ccc(C#N)cc2)c(C)c1,-17.9%,i
Cc1nc(-c2ccc(F)cc2)sc1CCNC(=O)c1cccs1,79.4µM*,?
COc1cccc(NC(=O)CCN2CCN(c3ccccc3)CC2)c1,-6.8%,i
Cc1ccc(CC(=O)NCc2cccs2)cc1,-0.1%,i
Cc1[nH][nH]c(=O)c1C(c1cccc(OCc2ccc(Cl)cc2)c1)c1c(C)[nH][nH]c1=O,-5.1%,?
OCCNc1nc(Nc2cccc(Cl)c2)nc2nccnc12,1.3%,79.4µM*
CCOc1ccc(NC(=O)CN(c2ccc(Cl)cc2C)S(=O)(=O)c2ccccc2)cc1,89.1µM*,?
COc1ccccc1OCC(=O)N1CCC(c2nc3ccccc3o2)CC1,-2.9%[57.5 µM],i
CCc1nn(C(C)C(=O)N2CCN(c3cccc(C(F)(F)F)c3)CC2)c(=O)c2cc3occc3n12 (centres undefined),-14.9%,31.6µM*
COc1ccc(C(=O)NCC(c2cccnc2)N2CCc3ccccc32)cc1 (centres undefined),-14.6%,100µM*
COc1ccc(CNC(=O)c2cnc3sc(N4CCCC4)nn3c2=O)cc1OC,-8.7%,i
Cc1cc(N(Cc2ccccc2F)C2CC2)n2nc(C(F)(F)F)nc2n1,-9.1%,i
COc1ccc(-n2c(SCc3nc(-c4ccc(C)cc4)no3)nnc2-c2ccccc2)cc1,-5.0%,i
O=C(CCc1ncc(-c2ccccc2)o1)Nc1ccc(O)c2ccccc12,-25.9%,i
CC(C)N(CCNC(=O)C(c1ccccc1)c1ccccc1)C(C)C,-1.5%,i
Cc1cccc(N(CC(=O)N(C)Cc2ccccc2)S(=O)(=O)c2ccccc2)c1C,-9.7%,35.5µM*
COc1ccc(OCCn2c(C3CC(=O)N(c4ccc(F)cc4)C3)nc3ccccc32)cc1 (centres undefined),-25.5%,?
O=C(Nc1ccc(Cl)c(C(=O)NC2CCCCC2)c1)c1ccncc1,-2.5%,i
COc1ccccc1Cc1nc2ccccc2nc1SCC(=O)N1CCc2ccccc21,0.3%,i
CN(C)c1ccc(NC(=O)c2ccc[n+]([O-])c2)cn1,-0.4%,i
COc1ccccc1N1CCN(CCCNC(=O)c2cnn(-c3ccc(C)c(C)c3)c2C2CCN(C(=O)OC(C)(C)C)CC2)CC1,11.9%,50.1µM*
CCOc1cccc(C(=O)Nc2cccc(C(F)(F)C(F)(F)OC(F)(F)C(F)(F)C(F)(F)OC(F)(F)F)c2)c1,7.8%,i
Cc1ccc(Cl)cc1N1CCN(C(=O)c2cc3ccc4cccnc4c3[nH]2)CC1,-11.5%,22.4µM*
Cc1ccc(C(C)C)c(OCC(=O)N2CCC(c3nc4ccccc4o3)CC2)c1,-3.7%[57.5 µM],39.8µM*
SMILES,UDG counter,AID inh
CC(=O)N1CCN(C(C(=O)O)c2c[nH]c3ccccc23)CC1 (centres undefined),5.4%,i
COc1ccc(CNC(=O)C(=O)NCC(c2ccc3c(c2)OCO3)N2CCOCC2)cc1 (centres undefined),1.2%[57.5 µM],i
Fc1ccc(CNc2nc(-c3ccccc3)cc(C(F)(F)F)n2)cc1,-20.5%,44.7µM*
CCCOC(=O)c1cccc(Nc2nc(C(=O)OCC)nc3ccccc23)c1,89.1µM*,i
COC(=O)c1ccc(C(=O)NCCc2ccccc2)cc1,-2.1%,i
CCOCCCNC(=O)c1cc(-c2cccs2)nc2ccccc12,-0.8%,i
Cc1ccc(CNC(=O)C2CCCN(c3nc4ccccc4n4cccc34)C2)cc1 (centres undefined),-8.6%[57.5 µM],79.4µM*
CCc1ccc(NC(=O)c2oc3c(c2C)-c2[nH]ncc2CC3)cc1,-16.8%[57.5 µM],?
CCN(CC)CCNC(=O)c1ccc2c(=O)n3nc(Nc4ccccc4)sc3nc2c1,-8.6%,70.8µM*
COc1ccc2nc(Nc3nc(-c4ccccc4)cc(=O)[nH]3)nc(C)c2c1,-0.3%,i
CCOc1ccc(CCNC(=O)c2cc3c(-c4ccc(OC)c(OC)c4)nn(C)c3s2)cc1OCC,79.4µM*,?
COc1cccc(-c2cc(C(F)(F)F)nc(NCc3ccc(F)cc3)n2)c1,-16.4%,?
O=C(CN1C(=O)S/C(=C\c2ccc(F)cc2)C1=O)Nc1ccc2oc(=O)ccc2c1,3.1%,i
Cc1ccc(C)c(Nc2nn3c(=O)c4ccc(C(=O)NCc5cccs5)cc4nc3s2)c1,-19.7%,39.8µM*
c1ccc(CCNc2nc(Nc3ccccc3)c3nccnc3n2)cc1,-4.1%,i
Cc1cc(-c2ccc(C)c(S(=O)(=O)N3CCCC(C)C3)c2)on1 (centres undefined),12.1%,25.1µM*
Cc1ccc(N2CC(c3nc4ccccc4n3CCC3CCCCC3)CC2=O)cc1 (centres undefined),?,i
